Screens (PubChem)
HT1080 IDH1KD tx – kills HT-1080 cells with IDH1 knockdown; HT-1080 IDH1 knockdown viability, ATP luminescence, 48 h; Potency, µM (titrated, usually from 46.1 µM), for the others: at the highest dose activity, negative = toxicity, most hits filed as cytotoxic; 2% of 360,000 active; AID 686971;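 note: potency is the fitted concentration of half-maximal effect; 0% = DMSO wells and -100% = cell-free medium wells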
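% activity derives from luminescence (CellTiter-Glo), normalised to DMSO and no-cell wells. HT-1080-IDH1KD cells, 750/well, had 48 h compound exposure at 37 °C.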
HT1080NT lethal – kills 2HG-producing HT-1080-NT fibrosarcoma cells. HT-1080-NT fibrosarcoma viability, CellTiter-Glo ATP luminescence, 48 h. Potency, µM (top dose mostly 46.1 µM), for the others: at the top dose activity, negative = less viability, actives largely listed as cytotoxic. 1.6% of 360,000 active;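 note: NT is the 2HG producing partner of a matched IDH1 knockdown line; potency is the fitted concentration of half-maximal effect; 0% = DMSO-treated cells and -100% = media-only wells without cells; nearly all actives have a fitted effect of over 55% in size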
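HT-1080-NT; 750 cells/well; 5% FBS RPMI; 48 h compound, 37 degrees C; CellTiter-Glo luminescence; curve fitting and curve-class assignment.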
TDP1 cell CPT – DT40-hTDP1 cell growth loss with CPT; chicken DT40 Tdp1-/-;hTDP1 cells + 20 nM CPT, ATP luminescence, 48 h; Potency, µM (top dose mostly 46.2 µM), inactives show at the top dose activity change, negative = growth inhibition, most hits filed as inhibitors; 12% of 420,000 active; AID 686979; note: potency is the fitted concentration of half-maximal effect; nearly all actives have a fitted effect of over 55% in size
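Cell growth measured by CellTiter-Glo luminescence after a minimum 48 h, 37 C compound exposure with 20 nM CPT in Tdp1-knockout DT40 cells stably expressing hTDP1, seeded 400/well; qHTS titration format.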
TDP1 cell noCPT – qHTS for Inhibitors of human tyrosyl-DNA phosphodiesterase 1 (TDP1): qHTS in cells in absence of CPT. DT40 Tdp1-/- hTDP1 cells, no CPT, ATP luminescence, 48 h. Potency, µM (highest dose often 46.2 µM), inactives show top-dose activity change, negative = growth inhibition, usual class: inhibitors. 15% of 420,000 active; note: potency is the fitted concentration of half-maximal effect; nearly all actives have a fitted effect of over 55% in size
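Compound effects on proliferation are scored in DT40 Tdp1-/-;hTDP1 cells in the absence of CPT. ATP levels (CellTiter-Glo luminescence) are recorded after a ≥48 hr, 37 °C incubation.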
IL-1B inflam inh – inflammasome signaling inhibition, IL-1 beta readout. 4.7% of 360,000 active. activity change, % at 57.5 µM. THP-1 LPS/ATP IL-1B secretion, AlphaLISA, 16 h; hits give low values. AID 743279; in the data active = activity change below about -50%; inconclusive = mostly about -30% to -49%
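THP-1 cells pretreated 1 hr with compounds (up to 57.5 uM final), then stimulated with LPS (250 ng/mL final) plus ATP (1.25 mM final); secreted IL-1B measured by AlphaLISA after 16 hr, decreased signal indicating inhibition.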
12-LOX inh – ALOX12 (human) lipoxygenase inhibition. purified 12hLO, xylenol orange hydroperoxide absorbance. Potency, µM (doses to about 108 µM), for the others: at the top dose activity change, negative = inhibition, actives largely listed as inhibitors. P18054. 1.1% of 580,000 active; note: potency is the fitted concentration of half-maximal effect
Target sequence (P18054 whole entry, looked up): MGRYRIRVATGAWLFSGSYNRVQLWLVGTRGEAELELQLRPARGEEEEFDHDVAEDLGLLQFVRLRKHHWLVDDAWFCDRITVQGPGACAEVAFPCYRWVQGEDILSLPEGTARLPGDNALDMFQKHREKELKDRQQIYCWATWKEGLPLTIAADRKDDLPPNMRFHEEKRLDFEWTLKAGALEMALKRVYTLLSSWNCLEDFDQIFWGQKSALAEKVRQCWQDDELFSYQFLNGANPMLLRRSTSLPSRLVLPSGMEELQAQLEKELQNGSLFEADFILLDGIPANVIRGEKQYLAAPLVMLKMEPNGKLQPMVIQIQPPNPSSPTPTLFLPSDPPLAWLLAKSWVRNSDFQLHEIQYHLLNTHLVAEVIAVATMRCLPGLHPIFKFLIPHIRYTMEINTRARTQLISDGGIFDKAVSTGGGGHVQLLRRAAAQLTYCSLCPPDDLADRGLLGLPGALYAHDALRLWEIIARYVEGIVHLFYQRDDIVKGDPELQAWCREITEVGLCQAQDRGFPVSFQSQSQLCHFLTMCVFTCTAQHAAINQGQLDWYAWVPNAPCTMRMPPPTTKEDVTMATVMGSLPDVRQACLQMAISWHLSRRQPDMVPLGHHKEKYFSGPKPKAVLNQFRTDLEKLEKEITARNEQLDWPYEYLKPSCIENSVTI
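Purified human 12hLO (150 nM final) in 25 mM Hepes, 0.01% Triton X-100, pH 7.0 was preincubated 15 min at room temperature with compound. Then 40 uM arachidonic acid was added, 30 min. Hydroperoxide was read by Fe-XO absorbance ratio 573/405 nm.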
An asterisk follows results filed as active; ? = inconclusive; · = no result shown; [ ] = dose if it differs, or a comment. Shown is part of a subset that was picked to be rich in hits. Unless noted, calls come from the whole dose curve; as a rule, active = well fitted curve in the direction sought with a large enough effect; inconclusive = small, poorly fitted or top-dose-only effect, or another doubt; inactive = no such curve, though single readings can be large; an effect the other way counts as inactive or inconclusive. Unless noted, % is set by controls: 0 for no effect and ±100 for the full control effect.

SMILES	HT1080 IDH1KD tx	HT1080NT lethal	TDP1 cell CPT	TDP1 cell noCPT	IL-1B inflam inh	12-LOX inh
Cc1ccc(NCc2nc3ccccc3n2CCOc2ccccc2)cc1	6%	8%	?	18µM*	-96*	1%
O=C(NCc1ccco1)c1ccc2c(c1)N(Cc1cccc(Cl)c1)C(=O)c1ccccc1S2=O (stereo not drawn)	·	·	?	?	·	-35%
COc1ccccc1C(CNC(=O)c1oc2ccccc2c1C)N1CCCC1 (stereo not drawn)	13%	1%	?	23µM*	-6	-7%
OC(c1cccc(C(F)(F)F)c1)c1nc(Nc2ccc(F)cc2)n[nH]1 (stereo not drawn)	·	·	·	·	·	4%[176 µM]
O=C1c2ccccc2C(=O)c2c1cccc2N(CCO)CCO	-29%	?	-21%	-29%	-10	8%
CC(=O)Nc1ccc(S(=O)(=O)NNC(=O)c2ccc([N+](=O)[O-])cc2)cc1	-2%	0%	-4%	23%	85	?
COCCCNC(=O)Cc1c(C)c2ccc(OC)c(OC)c2oc1=O	·	·	·	·	·	55%
COCCn1c(SCC(=O)Nc2cc(C)on2)nc2c([nH]c3ccccc32)c1=O	5%	-16%	?	?	21	6%
CCOC(=O)c1c(CN(CC)CC)n(-c2ccccc2)c2ccc(O)cc12	-26%	0%	?	?	-60*	14%
CCN(CC)c1ccc(C=Nc2ccccc2)c(O)c1	-3%	0%	?	?	27	?
Brc1ccccc1-c1nnc2sc(Cc3ccccc3)nn12	-15%	3%	-26%	-10%	-56*	20%
CC1=CC(C)(C)N(C(=O)CSc2nnc(-c3ccc(C)cc3)o2)c2ccc(C)cc21	-7%	-2%	?	18µM*	5	-1%
O=C(c1cn(Cc2ccccc2)nc1-c1cccnc1)N1CCN(Cc2c(F)cccc2Cl)CC1	2%	2%	?	29µM*	17	0%
COc1cc2ncnc(NCc3ccc(C)o3)c2cc1OC	0%	0%	?	21µM*	-18	-23%
O=C(Nc1cnc(-c2ccccc2)nc1)c1ccc(C2SCCCS2)cc1	·	·	·	·	·	-32%
Cc1cccc(C(=O)Nc2sc(C(=O)N3CCCC3)c(C)c2C#N)c1	0%	3%	?	?	-17	-5%
O=C(NC1CCN(c2cc(-c3ccccc3)[nH]n2)CC1)c1ccsc1	·	·	·	·	·	23%
COc1cc(/C=C/c2ccnc3ccccc23)cc(OC)c1OC	·	·	11µM*	11µM*	·	·
COc1cc(CNCCc2ccc(S(N)(=O)=O)cc2)ccc1OCc1ccc(Cl)cc1	13µM*	-4%[9.24 µM]	23µM*	?	-78*	40µM*
Cc1cccc(OCCN(C)Cc2cc(=O)oc3c(C)c(O)ccc23)c1	·	·	·	·	·	3%
CCN(CC)c1c([N+](=O)[O-])ncn1C	12%	10%	-6%	0%	15	-9%
COc1ccc(N(Cc2cc3cc(OC)ccc3[nH]c2=O)S(=O)(=O)c2ccc(NC(C)=O)cc2)cc1	·	·	16µM*	8.2µM*	6	-17%
CCOc1cc2c(cc1OCC)C(c1ccc(OC)c(OC)c1)N(c1ccc(C(=O)O)cc1)C(=O)C2 (stereo not drawn)	-1%	0%	27%	-12%	-1	1%
CCOC(=O)c1c(CN2CCN(C)CC2)n(-c2ccccc2)c2cc(Br)c(O)cc12	-3%	-5%	?	23µM*	-12	?
COc1ccc(NC(=O)C2CCN(S(=O)(=O)c3ccc(Br)s3)CC2)cc1OC	1%	-14%	-5%	-26%	-11	-2%
SMILES	HT1080 IDH1KD tx	HT1080NT lethal	TDP1 cell CPT	TDP1 cell noCPT	IL-1B inflam inh	12-LOX inh
O=C1C=CC(n2cc(F)c(=O)[nH]c2=O)O1 (stereo not drawn)	?	?	18µM*	?	?	-6%
Cc1ccc2cccc(O)c2n1	·	·	7.1µM*	7.1µM*	·	·
COC(=O)c1ccc2nc(-c3ccc(C)cc3)c(Cc3ccsc3)n2c1	-6%	1%	18µM*	21µM*	46	40µM*
O=c1[nH]c(=O)n([C@@H]2O[C@H](CO)[C@@H](O)[C@H]2O)cc1F	·	·	0.11µM*	0.06µM*	·	·
COc1ccc(OC)c(/C=C/c2ccc3ccccc3[n+]2C)c1	·	·	2µM*	2µM*	·	·
Cc1ccc(N=Nc2c(N)nn3c(C)cc(C)nc23)cc1	21%	23%	?	23µM*	-10	1%
Cc1ccc(S(=O)(=O)N(C)C)cc1C(=O)OC(C)C(=O)c1ccccc1 (stereo not drawn)	·	·	·	·	·	37%
Cc1ccc(C)c([S+](=O)([O-])c2nnn3c2nc(NC2CCCC2)c2ccccc23)c1	·	·	·	·	·	2%[6.33 µM]
COc1ccc(N=c2oc3c(OC)cccc3cc2C(=O)NCc2ccco2)c(OC)c1	1%	1%	?	13µM*	-22	·
CS(=O)(=O)N(CCc1ccccc1)CC(=O)N1CCN(c2ccccc2)CC1	-1%	-9%	-25%	-25%	-4	?
COc1ccc(-c2noc(CCC(=O)N3CCN(c4cccc(Cl)c4)CC3)n2)cc1	-11%	-9%	?	23µM*	4	-3%
Cc1cc(C)cc(OCC(=O)N2N=C(C(F)(F)F)CC2(O)C(C)(C)C)c1 (stereo not drawn)	16µM*	18µM*	?	?	2	?
c1csc(-c2nc3c4ccccc4c4ccccc4c3[nH]2)c1	?	-25%	21µM*	?	-5	?
Cc1cc(C)c(NC(=O)Cn2c(=O)n(Cc3ccc(C(=O)NCc4ccc5c(c4)OCO5)cc3)c(=O)c3ccccc32)c(C)c1	·	·	6.5µM*	7.3µM*	·	?
COc1cc(/C=C2\SC(=O)N(CC(=O)Nc3cccc(C)c3)C2=O)cc([N+](=O)[O-])c1O	?	?	?	?	-26	?
Cc1ccc(NC(=O)CSc2nc(N)c3c4c(sc3n2)CSC(C)(C)C4)cc1	?	?	23µM*	16µM*	-30	-24%
O=S(=O)(c1ccccc1)N1CCN(c2nc(-c3cccs3)nc3ccccc23)CC1	·	·	13µM*	?	·	2%
CCn1cnnc1CC1CCN(C(=O)NC)C1 (stereo not drawn)	·	·	·	·	·	22%
CC(=O)Nc1ccc(S(=O)(=O)Nc2nc3ccccc3nc2Nc2ccc(N)cc2)cc1	3%	-8%	3%	-19%	9	0%
